For 15 compounds, activity remaining results are on record in PubChem BioAssay AID743025 (Vanderbilt Specialized Chemistry Center, 2013).

The structures appear in SMILES notation. A number with no mark means an inactive call. Activity calls are given as the source filed them.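 How the source made its calls: active means IC50 below 10 µM at human M5 in a calcium flux test, acting as a negative modulator; inactive means the rest.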

In the test the target is Muscarinic acetylcholine receptor M5 (Homo sapiens) (UniProt P08912). Description: inhibition of ACh-evoked M5 calcium signal – cell-based, single concentration, human M5 (AID 743025). To be noted: CHO-K1 hM5, ACh EC80 calcium flux, Fluo-4; at 10 µM; stronger effect = lower value. A general note: Calcium assays in cells follow changes in intracellular calcium, usually with a dye or a luminescent sensor.
Sequence of Muscarinic acetylcholine receptor M5 (Homo sapiens) (P08912 whole entry, looked up): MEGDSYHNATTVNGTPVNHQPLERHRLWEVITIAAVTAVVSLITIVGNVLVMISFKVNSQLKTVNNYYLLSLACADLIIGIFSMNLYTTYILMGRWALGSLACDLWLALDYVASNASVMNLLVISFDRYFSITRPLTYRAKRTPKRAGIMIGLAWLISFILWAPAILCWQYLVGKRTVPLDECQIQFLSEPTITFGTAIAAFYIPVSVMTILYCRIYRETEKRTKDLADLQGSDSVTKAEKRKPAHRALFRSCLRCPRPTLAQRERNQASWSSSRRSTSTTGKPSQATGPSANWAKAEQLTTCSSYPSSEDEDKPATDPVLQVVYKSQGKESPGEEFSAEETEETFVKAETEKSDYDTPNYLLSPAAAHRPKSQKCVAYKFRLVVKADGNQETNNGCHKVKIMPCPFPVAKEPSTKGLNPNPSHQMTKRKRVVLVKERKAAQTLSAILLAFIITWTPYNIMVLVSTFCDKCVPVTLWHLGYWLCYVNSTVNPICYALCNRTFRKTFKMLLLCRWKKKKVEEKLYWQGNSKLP

Consider `O=C(Nc1cccc(C(F)(F)F)c1)N1CCN2C(=O)c3ccccc3C12c1ccccc1` (stereo not given), for which the activity remaining is 76.4%.

For the compound `Cc1ccc(C23c4ccccc4C(=O)N2CCN3C(=O)c2ccc(OC(F)(F)F)cc2)cc1` (stereo not given), the activity remaining is 6.55% (active).

Turning to `N#CC1(c2ccccc2)CCCN1C(=O)c1ccccc1` (stereo not given), the activity remaining was 84.8%.

For the compound `O=C(c1cccs1)N1CCN2C(=O)c3ccccc3C12c1ccccc1` (stereo not given), the activity remaining was 79.5%.

`COc1ccc(C23NCCN2C(=O)c2ccccc23)cc1` (stereo not given): the activity remaining was 72.7%.

As to `Cc1ccc(C23c4ccccc4C(=O)N2CCN3C(=O)c2ccc(SC(F)(F)F)cc2)cc1` (stereo not given), the activity remaining was 10.9% (active).

In the case of `CC(C)(C)NC(=O)N1CCCN2C(=O)c3ccccc3C12c1ccccc1` (stereo not given), the activity remaining was 83.3%.

For the compound `O=C1c2ccccc2C2(c3ccccc3)N(Cc3ccc(F)cc3)CCN12` (stereo not given), the activity remaining is 80.8%.

Regarding `COc1ccccc1NC(=O)N1CCN2C(=O)c3ccccc3C12c1ccccc1` (stereo not given), the activity remaining was 86.6%.

As for `O=C(c1ccc(C(F)(F)F)cc1)N1CCN2C(=O)c3ccccc3C12c1ccc(Cl)cc1` (stereo not given), the activity remaining is 2.04% (active).

As for `O=C(c1ccc(OC(F)(F)F)cc1)N1CCCN2C(=O)c3ccccc3C12c1ccc(Cl)cc1` (stereo not given), the activity remaining is 76.4%.

As to `CC(C)(C)NC(=O)N1CCN2C(=O)c3ccccc3C12c1ccccc1` (stereo not given), the activity remaining is 83.8%.

For the compound `CSc1cccc(NC(=S)N2CCN3C(=O)c4ccccc4C32c2ccccc2)c1` (stereo not given), the activity remaining is 77.7%.

`Cc1ccc(C23c4ccccc4C(=O)N2CCN3C(=O)c2cccc(C(F)(F)F)c2)cc1` (stereo not given): the activity remaining is 28.8% (active).

In the case of `COc1cc(C(=O)N2CCN3C(=O)c4ccccc4C23c2ccc(Cl)cc2)cc(OC)c1OC` (stereo not given), the activity remaining was 63.4%.
